Experimental data reported in PubChem BioAssay (NCI).
This is part of a sample that, as a whole, favours compounds with a hit. Of some 83,000 tested, about 20% had one in any assay.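 Step 1: grow cells in 96-well plates. Step 2: add test compound at a single concentration. Step 3: incubate 48 h. Step 4: record percent growth.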 A number with no mark means an inactive call. Active and inactive are the calls of the source. The calls were made as follows: active = growth percent below 10; inactive = the rest.

How the values were obtained:
Assay in all cases: NCI-60 one-dose screen, 48 h (100 = growth as untreated, 0 = no growth, -100 = all killed)
Settings in all cases: 10 µM unless noted
HCT-15 colon = test system: HCT-15 colon
HT29 colon = test system: HT29 colon
SNB-75 CNS = test system: SNB-75 CNS
SNB-19 CNS = test system: SNB-19 CNS
U251 CNS = test system: U251 CNS
SK-MEL-5 melanoma = test system: SK-MEL-5 melanoma
UACC-62 melanoma = test system: UACC-62 melanoma
LOX IMVI melanoma = test system: LOX IMVI melanoma
SK-MEL-28 melanoma = test system: SK-MEL-28 melanoma
SK-MEL-2 melanoma = test system: SK-MEL-2 melanoma
EKVX NSCLC = test system: EKVX NSCLC
SN12C renal = test system: SN12C renal
UO-31 renal = test system: UO-31 renal
TK-10 renal = test system: TK-10 renal
ACHN renal = test system: ACHN renal
CAKI-1 renal = test system: CAKI-1 renal
A498 renal = test system: A498 renal
CCRF-CEM leukemia = test system: CCRF-CEM leukemia
MOLT-4 leukemia = test system: MOLT-4 leukemia
PC-3 prostate = test system: PC-3 prostate

Compound	growth (HCT-15 colon)	growth (HT29 colon)	growth (SNB-75 CNS)	growth (SNB-19 CNS)	growth (U251 CNS)	growth (SK-MEL-5 melanoma)	growth (UACC-62 melanoma)	growth (LOX IMVI melanoma)	growth (SK-MEL-28 melanoma)	growth (SK-MEL-2 melanoma)	growth (EKVX NSCLC)	growth (SN12C renal)	growth (UO-31 renal)	growth (TK-10 renal)	growth (ACHN renal) [%]	growth (CAKI-1 renal)	growth (A498 renal)	growth (CCRF-CEM leukemia)	growth (MOLT-4 leukemia)	growth (PC-3 prostate) [%]
Nc1c(Cl)cc(/C=C2\C=Cc3ccccc32)cc1Cl	100%	97.6%	86.1%	114%	108%	105%	106%	89.7%	114%	120%	94.2%	113%	95.7%	107%	101	110%	97.6%	106%	98.7%	–
Cc1nc2sc(C(=O)Nc3cccc(Cl)c3C)c(N)c2cc1C(=O)/C=C/c1ccccc1	-66.4% (active)	-58.6% (active)	12.6%	-41.8% (active)	-73.6% (active)	-10.8% (active)	2.03% (active)	-75.8% (active)	27.3%	33.8%	43.9%	-55.6% (active)	-60.1% (active)	-12.9% (active)	–	-62.1% (active)	-6.27% (active)	8.78% (active)	16.8%	–
Fc1cccc(CNc2c3ccccc3nc3ccccc23)c1	22.9%	14.3%	63%	35.9%	35.2%	60.5%	50.3%	12.3%	78.5%	81.4%	32%	32.8%	24%	64.1%	17.1	27%	-12.6% (active)	46.3%	14.9%	–
Cc1sc2nc(NCCN)[nH]c(=O)c2c1C	92.8%	95.1%	67.4%	87.5%	95.9%	96%	95.4%	91.3%	98.4%	103%	89.6%	90%	91.4%	96.9%	91.2	100%	91.8%	117%	106%	–
COc1cc2ncnc(Nc3ccc(F)c(Cl)c3)c2cc1OCC(=O)N1CCOCC1	96.6%	91.8%	102%	86%	102%	98.4%	86.6%	97.8%	106%	87.1%	63.3%	80.3%	52.4%	20.8%	31.9	48.4%	66.2%	91.6%	91.5%	–
COc1cc(-c2nccc3[nH]c(-c4cccc5[nH]ccc45)nc23)cc(OC)c1OC	17.6%	-3.78% (active)	73.6%	49.1%	13.6%	-45.8% (active)	51.4%	20.6%	76.9%	35.8%	46.3%	40.9%	34%	34.7%	17	31.4%	-6.89% (active)	11.7%	19.9%	–
CN(C)c1ccc(/C=N\NC(=O)c2ccc3nc(-c4ccc(Cl)cc4)[nH]c3c2)cc1	66.8%	4.33% (active)	97.2%	60.4%	1.62% (active)	89%	88.2%	34%	71.9%	83.3%	73.2%	41.2%	75.4%	94.4%	35.7	84.9%	72.9%	21.4%	23.6%	–
COC(=O)c1c2c(c(C)[n+]([O-])c1C)C(=O)C(NCc1ccccc1)=CC2=O	5.71% (active)	12.7%	125%	7.59% (active)	1.71% (active)	-84.9% (active)	-16.6% (active)	8.65% (active)	61.3%	23.6%	34%	2.86% (active)	42.1%	113%	35.4	22.3%	98.6%	21.9%	16.4%	–
CC1=C2CC/C(C)=C/CC[C@]3(C)O[C@H]3CC/C(C)=C/[C@H]2OC1	97.9%	94.7%	86.6%	98.5%	94.7%	108%	92.1%	101%	96.5%	92.6%	103%	95.5%	84.7%	100%	90.9	87%	97%	84.9%	86.5%	–
CS(=O)(=O)Nc1cc(-c2ccc3ncnc(Nc4ccc(OCc5ccccn5)c(Cl)c4)c3c2)cnc1Cl	25.1%	-5.91% (active)	-10.8% (active)	–	-27.1% (active)	-80.8% (active)	4.79% (active)	-19.6% (active)	8.34% (active)	-65% (active)	3.3% (active)	20%	0.194% (active)	-19.8% (active)	23.7	29.2%	-61% (active)	-2.25% (active)	-29.5% (active)	13.4
c1ccc(Nc2nc3c(s2)CCc2c[nH]cc2-3)nc1	102%	100%	88.7%	–	89.6%	83.5%	92.1%	82.7%	110%	99.2%	75.3%	106%	59.4%	159%	92.3	97.3%	81%	9.72% (active)	64.7%	70.4
Fc1ccc2[nH]cc(-c3nc(-c4c[nH]c5c(Cl)nccc45)cs3)c2c1	-39.6% (active)	17.5%	49.9%	–	13.8%	60.4%	24%	16.2%	43.9%	73.4%	63.2%	65.9%	21.8%	33.8%	17.7	49.2%	14%	28.5%	38.2%	31.5
